According to PubChem BioAssay (Tox21):
Several values for one entry are separate records, joined by “and”; a condition that tells them apart may be missing. Equal values may be shown once. Records with an inconclusive call do not appear. Some compounds were tested as several samples or in several runs, with calls that do not always agree. Activity calls are given as the source filed them. Unless noted, calls follow the shape of the dose curve; as a rule, active = well fitted curve in the direction sought with a large enough effect in the repeat runs; inconclusive = weak or mixed curves; inactive = no such curve, though single readings can be large; an effect the other way counts as inactive or inconclusive.

How the values were obtained:
[1] = qHTS assay to identify small molecule antagonists of the glucocorticoid receptor (GR) signaling pathway - cell viability counter screen (AID 720693); also: nearly all actives have a fitted effect of over 55% in size; also: potency is read from the fitted curve at half-maximal effect
[2] = qHTS assay for identifying genotoxic compounds that show differential cytotoxicity against isogenic chicken DT40 cell lines with known DNA damage response pathways - wild type cell line (AID 743012); also: nearly all actives have a fitted effect of over 60% in size; also: potency is read from the fitted curve at half-maximal effect
How it was run: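 Viability by ATP luminescence (CellTiter-Glo, 30 min RT) after 40 h compound treatment at 37 C/5% CO2, using 300 parental DNA repair-proficient DT40 cells per well.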

[3] = qHTS assay for identifying genotoxic compounds that show differential cytotoxicity against isogenic chicken DT40 cell lines with known DNA damage response pathways - Rev3 mutant cell line (AID 743014); also: nearly all actives have a fitted effect of over 55% in size; also: potency is read from the fitted curve at half-maximal effect
[4] = qHTS assay for identifying genotoxic compounds that show differential cytotoxicity against isogenic chicken DT40 cell lines with known DNA damage response pathways - Rad54/Ku70 mutant cell line (AID 743015); also: nearly all actives have a fitted effect of over 60% in size; also: potency is read from the fitted curve at half-maximal effect
[5] = qHTS assay to identify small molecule antagonists of the androgen receptor (AR) signaling pathway - cell viability counter screen (AID 743033; also: nearly all actives have a fitted effect of over 45% in size; also: potency is read from the fitted curve at half-maximal effect)
[6] = target: Androgen receptor (Homo sapiens) (UniProt P10275); assay: qHTS assay to identify small molecule agonists of the androgen receptor (AR) signaling pathway using the MDA cell line (AID 743040; also: nearly all actives have a fitted effect of over 20% in size)
Chain of Androgen receptor (Homo sapiens) (P10275 whole entry, looked up): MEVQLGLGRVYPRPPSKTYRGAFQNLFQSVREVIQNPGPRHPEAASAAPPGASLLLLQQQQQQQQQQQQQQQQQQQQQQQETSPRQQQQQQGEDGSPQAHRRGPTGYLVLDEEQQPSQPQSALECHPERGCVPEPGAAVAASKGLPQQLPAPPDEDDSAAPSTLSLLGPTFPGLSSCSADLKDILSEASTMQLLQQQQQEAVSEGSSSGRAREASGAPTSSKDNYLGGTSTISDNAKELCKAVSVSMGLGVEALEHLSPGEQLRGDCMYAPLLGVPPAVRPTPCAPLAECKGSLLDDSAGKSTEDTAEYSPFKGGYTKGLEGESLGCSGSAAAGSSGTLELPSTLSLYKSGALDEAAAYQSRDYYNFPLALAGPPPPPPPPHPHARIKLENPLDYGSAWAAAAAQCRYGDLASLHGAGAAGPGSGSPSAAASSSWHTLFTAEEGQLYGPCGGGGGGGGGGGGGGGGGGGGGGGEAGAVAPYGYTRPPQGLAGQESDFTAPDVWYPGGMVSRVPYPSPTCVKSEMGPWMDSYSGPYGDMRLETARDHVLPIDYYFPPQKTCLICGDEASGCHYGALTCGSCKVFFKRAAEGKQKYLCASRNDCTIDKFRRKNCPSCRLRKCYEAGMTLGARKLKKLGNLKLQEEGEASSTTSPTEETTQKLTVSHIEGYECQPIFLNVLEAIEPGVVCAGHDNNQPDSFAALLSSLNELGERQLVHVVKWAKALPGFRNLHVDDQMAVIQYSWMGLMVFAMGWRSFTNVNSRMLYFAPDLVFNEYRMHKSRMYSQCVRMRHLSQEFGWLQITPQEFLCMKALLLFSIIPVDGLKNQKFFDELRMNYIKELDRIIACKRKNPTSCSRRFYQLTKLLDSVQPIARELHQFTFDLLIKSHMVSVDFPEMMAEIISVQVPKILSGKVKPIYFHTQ
How it was run: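 Agonist activity is measured as luciferase luminescence in human MDA-kb2 cells whose MMTV reporter responds to both AR and GR. Compounds in DMSO incubate 16 h at 37C, 0% CO2, and ONE-Glo is read after 30 min.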

[7] = qHTS assay to identify small molecule antagonists of the androgen receptor (AR) signaling pathway using the MDA cell line - cell viability counter screen (AID 743041; also: nearly all actives have a fitted effect of over 45% in size; also: potency is read from the fitted curve at half-maximal effect)
How it was run: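 qHTS viability read-out; MDA-kb2 AR-luc; R1881-stimulated; 16 h exposure at 37C, 0% CO2; CellTiter-Fluor, 30 min; fluorescence intensity.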

[8] = target: Androgen receptor (Homo sapiens) (UniProt P10275); assay: qHTS assay to identify small molecule antagonists of the androgen receptor (AR) signaling pathway using the MDA cell line (AID 743042; also: nearly all actives have a fitted effect of over 55% in size; also: potency is read from the fitted curve at half-maximal effect)
How it was run: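 MDA-kb2 cells (human breast carcinoma, stably carrying an MMTV-luciferase reporter responsive to AR and GR) were plated at 3,000 cells/well and preincubated 5 hr at 37C, then given compound plus R1881 agonist for 16 h. ONE-Glo luminescence was read.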

[9] = qHTS assay to identify small molecule antagonists of the thyroid receptor (TR) signaling pathway - cell viability counter screen (AID 743064); also: nearly all actives have a fitted effect of over 50% in size; also: potency is read from the fitted curve at half-maximal effect
How it was run: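 Counter screen for cytotoxicity: compound plus T3 (1 nM final) on GH3.TRE-Luc cells, 23.5 h at 37 °C, then fluorescence viability readout with CellTiter-Fluor.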

[10] = qHTS assay to identify small molecule antagonists of the thyroid receptor (TR) signaling pathway (AID 743065); also: nearly all actives have a fitted effect of over 55% in size; also: potency is read from the fitted curve at half-maximal effect
How it was run: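 GH3.TRE-Luc rat pituitary cells carrying two TR response elements driving luciferase were plated for 4 h, given compound plus 1 nM T3 (final), and incubated 23.5 h at 37 C. ONE-Glo luminescence measured reporter inhibition; CellTiter-Fluor fluorescence tracked cytotoxicity.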

[11] = tested on: thyroid hormone receptor (rat, GH3 cells); assay: qHTS assay to identify small molecule agonists of the thyroid receptor (TR) signaling pathway (AID 743066; calls by dose curve)
[12] = qHTS assay to identify small molecule antagonists of the estrogen receptor alpha (ER-alpha) signaling pathway - cell viability counter screen (AID 743074; calls by dose curve; also: nearly all actives have a fitted effect of over 45% in size; also: potency is read from the fitted curve at half-maximal effect)
[13] = target: Estrogen receptor (Homo sapiens) (UniProt P03372); assay: qHTS assay to identify small molecule agonists of the estrogen receptor alpha (ER-alpha) signaling pathway (AID 743075; calls by dose curve; also: potency is read from the fitted curve at half-maximal effect)
Chain of Estrogen receptor (Homo sapiens) (P03372 whole entry, looked up): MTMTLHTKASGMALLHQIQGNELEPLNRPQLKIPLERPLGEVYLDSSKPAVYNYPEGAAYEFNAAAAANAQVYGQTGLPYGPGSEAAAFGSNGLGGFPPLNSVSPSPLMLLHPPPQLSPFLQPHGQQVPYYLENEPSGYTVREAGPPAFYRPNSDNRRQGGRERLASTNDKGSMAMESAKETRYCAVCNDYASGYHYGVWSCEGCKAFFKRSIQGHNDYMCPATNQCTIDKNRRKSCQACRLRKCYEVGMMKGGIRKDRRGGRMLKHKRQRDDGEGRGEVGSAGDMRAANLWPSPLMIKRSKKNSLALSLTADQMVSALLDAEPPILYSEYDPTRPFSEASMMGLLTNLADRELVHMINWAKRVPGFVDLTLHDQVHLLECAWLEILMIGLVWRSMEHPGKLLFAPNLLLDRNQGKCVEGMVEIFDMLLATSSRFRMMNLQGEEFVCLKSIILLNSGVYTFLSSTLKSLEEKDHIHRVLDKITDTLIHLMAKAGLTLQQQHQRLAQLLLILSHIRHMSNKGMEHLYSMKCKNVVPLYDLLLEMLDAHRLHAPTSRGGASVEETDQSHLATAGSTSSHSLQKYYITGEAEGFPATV

[14] = target: Estrogen receptor (Homo sapiens) (UniProt P03372); assay: qHTS assay to identify small molecule agonists of the estrogen receptor alpha (ER-alpha) signaling pathway using the BG1 cell line (AID 743079); also: nearly all actives have a fitted effect of over 20% in size; also: potency is read from the fitted curve at half-maximal effect
[15] = qHTS assay to identify small molecule antagonists of the estrogen receptor alpha (ER-alpha) signaling pathway using the BG1 cell line - cell viability counter screen (AID 743081);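 also: compound given together with 17beta-estradiol as the ER stimulus; nearly all actives have a fitted effect of over 45% in size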; also: potency is read from the fitted curve at half-maximal effect
Aromatase (Homo sapiens) = Aromatase (Homo sapiens) (UniProt P11511); assay: qHTS assay to identify aromatase inhibitors (AID 743083); also: nearly all actives have a fitted effect of over 55% in size; also: potency is read from the fitted curve at half-maximal effect
Chain of Aromatase (Homo sapiens) (P11511 whole entry, looked up): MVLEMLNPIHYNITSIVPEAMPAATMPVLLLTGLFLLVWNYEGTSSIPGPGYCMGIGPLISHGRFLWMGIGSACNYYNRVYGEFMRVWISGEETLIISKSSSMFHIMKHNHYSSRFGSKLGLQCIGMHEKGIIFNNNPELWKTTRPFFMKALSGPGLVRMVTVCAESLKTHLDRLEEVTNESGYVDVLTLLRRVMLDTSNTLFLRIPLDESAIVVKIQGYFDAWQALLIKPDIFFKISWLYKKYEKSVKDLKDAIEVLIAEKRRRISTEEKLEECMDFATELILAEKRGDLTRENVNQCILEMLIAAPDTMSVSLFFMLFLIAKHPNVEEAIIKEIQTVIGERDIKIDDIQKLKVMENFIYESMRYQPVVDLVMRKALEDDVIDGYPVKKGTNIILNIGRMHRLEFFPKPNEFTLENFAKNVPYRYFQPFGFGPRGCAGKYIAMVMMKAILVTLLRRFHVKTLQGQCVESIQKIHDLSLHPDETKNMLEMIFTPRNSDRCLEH

[16] = qHTS assay to identify aromatase inhibitors - cell viability counter screen (AID 743084); also: potency is read from the fitted curve at half-maximal effect
[17] = target: Estrogen receptor (Homo sapiens) (UniProt P03372); assay: qHTS assay to identify small molecule antagonists of the estrogen receptor alpha (ER-alpha) signaling pathway (AID 743069; active = well fitted curve in the direction sought with a large enough effect in the signal ratio in the repeat runs, not every such curve was filed as active; the % refers to the signal ratio; also: potency is read from the fitted curve at half-maximal effect)
How it was run: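 Screening used a UAS-driven beta-lactamase reporter integrated into HEK293 cells expressing ER-alpha, stimulated with 17beta-estradiol alongside test compounds over 18 hr at 37C; signal came from LiveBLAzer B/G FRET fluorescence.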

[18] = qHTS assay to identify small molecule antagonists of the estrogen receptor alpha (ER-alpha) signaling pathway using the BG1 cell line (AID 743080; calls by dose curve;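 also: BG1 cells stimulated with 17beta-estradiol alongside compound; nearly all actives have a fitted effect of over 25% in size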; also: potency is read from the fitted curve at half-maximal effect)
How it was run: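 Luminescence from a 4×ERE-luciferase reporter in BG1-Luc-4E2 cells served as read-out. Cells, pre-cultured 5 days in stripped-serum phenol-red-free medium, were exposed to compound with 17beta-estradiol co-stimulation for 21.5 h at 37 C.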

[19] = target: Androgen receptor (Homo sapiens) (UniProt P10275); assay: qHTS assay to identify small molecule antagonists of the androgen receptor (AR) signaling pathway (AID 743035; active = well fitted inhibition curve with a large enough effect in the signal ratio in the repeat runs, not every such curve was filed as active; the % refers to the signal ratio)
How it was run: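 Antagonist mode: AR-bla HEK293 cells co-treated with test compounds and agonist R1881 for 16 h at 37C, 5% CO2. Beta-lactamase activity read as FRET fluorescence after 2 h room-temperature substrate loading.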

Measured: Potency

CCOC(=O)CC(=O)CCl
inactive: [1] | [5] | [6] | [7] | [8] | [11] | [12] | [13] | [14] | [15]
active: [2] 61.1 µM | [3] 19.3 µM | [4] 24.3 µM | [9] 61.1 µM | [10] 61.1 µM | Aromatase (Homo sapiens) 30.6 µM | [16] 30.6 µM

Clc1ccc(C(c2ccc(Cl)cc2)C(Cl)(Cl)Cl)cc1
active: [2] 18.8 µM and 24.3 µM | [3] 10.6 µM and 7.75 µM and 6.86 µM | [4] 23.7 µM and 19.3 µM | [9] 18.8 µM and 30.9 µM and 30.6 µM | [10] 18.8 µM and 30.9 µM and 24.3 µM
inactive: [1] | [5] | [7] | [11] | [12] | [15] | Aromatase (Homo sapiens) | [16]

ClCc1ccc(Cl)cc1Cl
inactive: [1] | [2] | [3] | [4] | [7] | [9] | [10] | [11] | [17] | [12] | [13] | [14] | [18] | [15] | Aromatase (Homo sapiens) | [16]

ClC(Cl)=C(Cl)Cl
inactive: [1] | [2] | [3] | [4] | [5] | [7] | [9] | [10] | [11] | [12] | [15] | Aromatase (Homo sapiens) | [16]

Cc1cc(C)c(C2=C(OC(=O)CC(C)(C)C)C3(CCCC3)OC2=O)c(C)c1
inactive: [1] | [2] | [3] | [4] | [5] | [7] | [9] | [10] | [11] | [17] | [12] | [13] | [14] | [18] | [15] | Aromatase (Homo sapiens) | [16]

CN(C)CCc1c[nH]c2ccc(O)cc12
inactive: [1] | [2] | [3] | [4] | [5] | [19] | [6] | [7] | [8] | [9] | [10] | [11] | [15] | Aromatase (Homo sapiens) | [16]

CCCCCCCCCCCCCN1CC(C)OC(C)C1 (stereo not drawn)
active: [2] 54.5 µM | [3] 27.3 µM | [4] 30.6 µM
inactive: [1] | [5] | [7] | [9] | [10] | [11] | [17] | [12] | [13] | [14] | [18] | [15] | Aromatase (Homo sapiens) | [16]

O=[N+]([O-])c1ccc2ccc3cccc4ccc1c2c34
active: [13] 2.75 µM [fluorescent]
inactive: [1] | [2] | [3] | [4] | [5] | [6] | [7] | [8] | [9] | [11] | [12] | [14] | Aromatase (Homo sapiens) | [16]

CCCOCC(=Nc1ccc(Cl)cc1C(F)(F)F)n1ccnc1
active: [1] 15.5 µM | [2] 4.32 µM | [3] 4.32 µM | [4] 4.32 µM | [5] 12.3 µM | [7] 61.1 µM | [9] 7.69 µM | [10] 7.69 µM | Aromatase (Homo sapiens) 0.0153 µM | [16] 12.2 µM

COc1ccc(/C(=C/C(=O)N2CCOCC2)c2ccc(Cl)cc2)cc1OC
inactive: [1] | [5] | [19] | [6] | [7] | [9] | [10] | [11] | [12] | [15] | Aromatase (Homo sapiens) | [16]
active: [2] 24.3 µM | [3] 30.6 µM | [4] 30.6 µM | [8] 30.6 µM

CC1(C)CN=C(NN=C(/C=C/c2ccc(C(F)(F)F)cc2)/C=C/c2ccc(C(F)(F)F)cc2)NC1
active: [1] 24.5 µM | [2] 4.33 µM | [3] 3.86 µM | [4] 4.33 µM | [5] 21.9 µM | [9] 12.2 µM | [10] 12.2 µM | [17] 49 µM [cytotoxic] | [12] 43.6 µM | [14] 3.06 µM | [15] 61.1 µM | Aromatase (Homo sapiens) 8.63 µM | [16] 13.7 µM
inactive: [6] | [11]

O=c1[nH]c2ccccc2n1C1CCN(CCCC(c2ccc(F)cc2)c2ccc(F)cc2)CC1
inactive and 30.6 µM (active): Aromatase (Homo sapiens)
inactive: [7] | [13]
inactive and 17.4 µM (active): [5]
active: [1] 5.49 µM | [2] 5.31 µM and 6.11 µM | [3] 10.6 µM and 21.7 µM | [4] 8.41 µM and 9.69 µM | [12] 26.8 µM and 54.9 µM | [15] 54.5 µM | [16] 54.5 µM

CCC[CH2][Sn]([CH2]CCC)([CH2]CCC)[O]C(=O)c1ccccc1
active: [1] 1.55 µM | [2] 0.243 µM | [3] 0.154 µM | [4] 0.193 µM | [5] 0.692 µM | [7] 1.93 µM | [9] 1.22 µM | [17] 9.77 µM [cytotoxic] | [12] 1.74 µM | [18] 344 nM | [15] 1.72 µM | Aromatase (Homo sapiens) 2.17 µM | [16] 1.54 µM
